This note sets out measurements from PubChem BioAssay.

Assay [1] can be described thus: inhibitors of PAF-induced NFkB signaling in CF airway cells, dose response, cell-based, uHTS hits, panel, cytotoxicity readout (AID 624344). Conditions: CF bronchial epithelial cells, PAF-induced NFkB reporter inhibition, with PAF, run 1; at 79 µM (top of the series) unless noted.
Assay in assay [2]: as above
Conditions: CF bronchial epithelial cells, PAF-induced NFkB reporter inhibition, with PAF, run 2; at 79 µM (top of the series) unless noted.

As for `O=C1C=C(NC2=CC3OC(c4ccccc4)OCC3OC2=O)CCC1` (configuration not stated), the inhibition in assay [1] amounted to 103%; in assay [2], 111%.

Take `CC(=O)Oc1ccc(N(C(C)=O)S(=O)(=O)c2cccs2)c2ccccc12`: the inhibition in assay [1] turned out to be 92.7%; in assay [2], 62.6%.

Consider `Cc1[nH]nc2c1-c1nc3ccccc3nc1C(C)(C)C2`, for which the inhibition in assay [1] was determined as 113%; in assay [2], 99.3%.

With `Nc1ncc(-c2ccccc2)c(-c2ccc(O)cc2O)n1`, the inhibition was 100% in assay [1] and 112% in assay [2].

In the case of `COc1ccc(-c2cn[nH]c2-c2ccc(OCc3ccc([N+](=O)[O-])cc3)cc2O)cc1`, the inhibition in assay [1] was found to be 105%; in assay [2], 115%.

For the molecule `Cc1nn(-c2ccccc2)c(N2CCCC2)c1/C=N/NC(=O)c1cc(-c2ccccc2)nc2ccccc12`, the inhibition is 104% in assay [1] and 80% in assay [2].

Turning to `Cc1ccccc1S(=O)(=O)Cc1ccc(C(=O)N2CCN(c3cccc(C)c3C)CC2)o1`, the inhibition amounted to 103% in assay [1] and 114% in assay [2].

In the case of `C/C=C/COC(=O)c1[nH]c2c(c1C)C(=O)CC(c1ccco1)C2` (configuration not stated), the inhibition in assay [1] was determined as 106%; in assay [2] it was 92.9%.

For `CS(=O)(=O)c1ncc(Cl)c(C(=O)Nc2ccc(OC(F)F)cc2)n1`, the inhibition in assay [1] amounted to 91.4%; in assay [2], 90.1%.

Consider `COc1cccc(-c2ccc3ncnc(NCc4cccnc4)c3c2)c1`, for which the inhibition amounted to 103% in assay [1] and 100% in assay [2].

Consider `O=C(NCCc1ccc(F)cc1)c1coc(=O)c(Br)c1`, for which the inhibition in assay [1] came out at 82%; in assay [2], 83.4%.

For `COc1ccc(-n2cc(-c3ccccc3)c3c(N4CC(C)OC(C)C4)ncnc32)cc1` (configuration not stated), the inhibition in assay [1] and in assay [2] was 102% each time.

Turning to `CN(Cc1ccccc1)c1ncnc(N)c1[N+](=O)[O-]`, the inhibition was 115% in assay [1] and 102% in assay [2].

On to `COc1ccc2[nH]c(=O)c3c(c2c1)OC(C)(C)C=C3`, for which the figures for the inhibition in assay [1] and in assay [2] were 105% and 117%, respectively.

`O=C(COC(=O)c1c2c(nc3ccccc13)CCN(Cc1ccccc1)C2)Nc1c(F)cccc1F`: the inhibition in assay [1] was determined as 79.5%; in assay [2], 74%.

Consider `COc1cc(CN(C)c2ccc(S(=O)(=O)N3CCCC3)cn2)ccc1OC(F)F`, for which the inhibition in assay [1] was 82.4%; in assay [2], 98.6%.

Regarding `O=[N+]([O-])C1C(c2ccccc2)C12c1ccccc1-c1ccccc12` (configuration not stated), the inhibition in assay [1] is 99.1%; in assay [2], 106%.

`Cc1ccc(S(=O)(=O)Nc2ccc3cc([N+](=O)[O-])ccc3c2[N+](=O)[O-])cc1`: the inhibition worked out at 109% in assay [1] and 101% in assay [2].

Consider `COc1ccc(COC(=O)C2=C(C)NC(=O)NC2c2ccc(OC)cc2)cc1` (configuration not stated), for which the inhibition in assay [1] stood at 76.8%; in assay [2], 78%.

For `CC(C)n1c(SCc2ccccc2F)nc2c1c(=O)n(C)c(=O)n2C`, the inhibition in assay [1] was 96%; in assay [2], 95.1%.

As for `C[C@@H](NC(=O)c1coc(=O)c(Br)c1)c1ccccc1`, the inhibition stood at 77.6% in assay [1] and 99.8% [at 19.8 µM] in assay [2].

Regarding `O=C(NCc1ccccc1)C1=C[C@H](c2csc3ccccc23)C[C@H](OCc2ccc(CO)cc2)O1`, the inhibition in assay [1] worked out at 72%; in assay [2], 52.1%.

On to `O=C(Nc1ccc(Br)c2ccccc12)c1ccc2ccccc2c1O`, for which the inhibition is 112% in assay [1] and 104% in assay [2].

In the case of `Cc1cc(N2C(=O)C(O)=C(C(=O)c3ccc(C)o3)C2c2cccc(Oc3ccccc3)c2)no1` (configuration not stated), the inhibition in assay [1] came out at 64%; in assay [2] it was 82.8%.

For `CC(=O)OCCN1c2ccccc2Sc2cnccc21`, the inhibition in assay [1] was found to be 105%; in assay [2] it was 109%.

Regarding `COc1ccc(Nc2nc(-c3cccs3)nc3ccccc23)cc1S(=O)(=O)N1CCOCC1`, the inhibition was determined as 104% in assay [1] and 102% in assay [2].

As to `O=C(Nc1ccc(OCC(=O)N2CCOCC2)cc1)c1cncc(Br)c1`, the inhibition in assay [1] was 90.4%; in assay [2], 98.9%.

With `CCOc1ccc(CCN2C(=S)N([C@@H](CC(C)C)CN3CCCC3CN3C(=S)NC[C@@H]3CC(C)C)C[C@@H]2Cc2ccc(O)cc2)cc1` (some centres not stated), the inhibition is 76.2% in assay [1] and 93.9% in assay [2].

Regarding `c1cc(-c2nnc3sc(C4CCCCC4)nn23)ccn1`, the inhibition in assay [1] is 102%; in assay [2], 109%.

With `CC(C)(C)OC(=O)NCC(=O)Oc1cc2oc(=O)cc(-c3ccccc3)c2cc1Cl`, the inhibition in assay [1] worked out at 117%; in assay [2], 104%.

With `CC(C)C[C@H]1CNC(=S)N1C[C@H]1CCCN1C[C@H](Cc1ccccc1)N1C[C@H](Cc2ccc(O)cc2)N(CC2CCCCCC2)C1=S`, the inhibition came to 103% in assay [1] and 112% in assay [2].

Consider `O=C(/C=C/c1cccc([N+](=O)[O-])c1)NC(=S)Nc1ccc(CN2CCOCC2)cc1`, for which the inhibition in assay [1] stood at 100%; in assay [2], 112%.

On to `Cc1ccnc(Nc2nc(-c3sc(C)nc3C)cs2)c1`, for which the inhibition in assay [1] came to 107%; in assay [2], 104%.

For the molecule `COc1cc(C(=O)c2cc3c(cc2C)OCO3)cc(OC)c1OC`, the inhibition amounted to 48.2% in assay [1] and 51.8% in assay [2].

Consider `CC(=O)Nc1nc(C)c(-c2csc(Nc3cccc(C(C)=O)c3)n2)s1`, for which the inhibition in assay [1] amounted to 105%; in assay [2], 101%.

In the case of `Cc1cnc(NC(=O)CCCc2nc3ccccc3s2)s1`, the inhibition in assay [1] was determined as 101%; in assay [2], 114%.

As for `CC(C)C[C@@H](CN1CCC[C@@H]1CN1C(=S)NC[C@@H]1Cc1ccc(O)cc1)N1C[C@H](Cc2ccc(O)cc2)N(CC2CCCCC2)C1=S`, the inhibition in assay [1] came to 105%; in assay [2], 118%.

For the molecule `Cc1c(Cl)cccc1NC(=O)COC(=O)c1c2c(nc3ccccc13)CCN(Cc1ccccc1)C2`, the values for the inhibition in assay [1] and in assay [2] were 72.2% and 97.3%, respectively.

Turning to `CC(C)(C)c1nc(NC(=O)Nc2ccccc2)sc1Br`, the values for the inhibition in assay [1] and in assay [2] were 107% and 103%, respectively.

With `CC(C)C[C@H](CO)Nc1nc(Nc2cccc(Cl)c2)c2ncn(C(C)C)c2n1`, the values for the inhibition in assay [1] and in assay [2] were 112% and 100%, respectively.

For the molecule `CC(C)[C@H](CO)Nc1nc(NCc2ccc(S(N)(=O)=O)cc2)c2ncn(C(C)C)c2n1`, the inhibition in assay [1] is 107%; in assay [2] it was 110%.

Usually inhibition stands for the change of the read-out against control, counted positive when it falls.
